Measurements reported in the supplement of paper PMC3334620.
Over roughly 33,000 sequences, “E-score (-0.5 to 0.5)” has its median near -0.04; the highest 2% begin near 0.36. Shown is part of a subset that was picked to be rich in the highest values.

The sequences below were run against T1, Hmlalpha2 (UniProt P0CY09) (assay: PBM E-score (8-mer binding enrichment) (E-score (-0.5 to 0.5)); higher = stronger / more preferred TF binding). Settings: protein concentration: 200 nM; construct: GST-full length.
T1 sequence: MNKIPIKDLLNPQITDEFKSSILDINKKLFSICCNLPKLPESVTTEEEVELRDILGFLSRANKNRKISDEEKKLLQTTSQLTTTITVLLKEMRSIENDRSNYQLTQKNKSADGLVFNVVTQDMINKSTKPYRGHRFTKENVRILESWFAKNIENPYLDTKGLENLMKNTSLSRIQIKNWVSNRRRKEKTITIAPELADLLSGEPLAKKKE
Experimental: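 Universal 'all 10-mer' protein binding microarrays (Agilent AMADID 015681) probed with GST-tagged S. cerevisiae TFs (full-length or DBD) made by in vitro transcription/translation (PURExpress), about 100-200 nM. Bound TF was detected with fluorescent anti-GST. Each ungapped 8-mer (which stands for itself and its reverse complement) is scored by the PBM enrichment score (E-score), a modified Wilcoxon-Mann-Whitney statistic from -0.5 to +0.5, computed with the Universal PBM Analysis Suite. Scale: above 0.35 generally sequence-specific binding.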

Sequence	PBM E-score
TACATGTA	0.479
GGCCTACC	-0.247
AGGCCAAG	-0.247
ATATAACC	-0.0903
AGCGTGTG	0.249
ATACCTGG	-0.252
ACGGGTTG	-0.15
TATTACAA	0.416
TTGTTAAA	0.359
CGCTGATC	-0.177
ACATGCGC	0.308
GGGTAAAC	0.0624
ACACGCAG	0.313
AAACATGT	0.445
GTAATAAC	0.392
AACATACT	0.255
CTGTTTTA	0.0458
GAAGACAC	0.0337
CACCTATC	-0.0688
GTTGGCGA	-0.0755
ATGTGTGC	-0.0456
GACTACAC	0.362

Sequence	PBM E-score
AGGCGATG	-0.128
ATACGTAT	0.308
GTTATACA	0.4
TCATGGAA	-0.157
ACATGTAC	0.412
GTATATAC	0.155
CACCGCCG	-0.288
ACGTAGAT	0.267
AACACATG	0.363
GAATACCC	-0.19
CCTGTAAG	-0.00273
GTGTAATA	0.456
ACGTGTTC	0.211
GATAAGTA	0.0843
ACATAGGG	0.251
CAGTCCCG	-0.196
CCTTTACG	0.223
CATATGTA	0.356
CCGTAATC	-0.00299
AGTAGATG	0.136
GAAGGACC	-0.245
AGGTAATA	0.139

Sequence	PBM E-score
AACGTAAA	0.325
AAGTAACA	0.245
CATGTTTC	0.333
AATAACAT	0.412
CCTGCGGC	-0.341
GCCGTGCA	0.0721
AAACATAA	0.348
CCACACGG	-0.0191
ACTGCTTG	-0.00682
ATAACAGG	0.194
GTTACTGA	0.171
GCGTTAAA	0.366
ATGACTCG	-0.0578
ATTGTACA	0.403
ATTAACAA	0.415
ATGTCAAA	0.354
TCACAGCA	0.0289
ATTTACCA	0.21
AGCATGTC	0.267
ACATGACA	0.412
AATGCCCA	0.0243
CGGGAGCC	-0.33

Sequence	PBM E-score
GCAGTTTA	0.00455
ATGTATTG	0.416
AGTGTTAC	0.221
CTCCTCGC	-0.164
CTGTGTTA	0.398
GGCATGGA	-0.113
AGCCTCCT	-0.16
CACAACAC	0.306
ATGAAGAC	0.028
AACATGGA	0.346
TTGTCAAA	0.262
AGCCACCC	-0.289
AGCGTGTC	0.317
CCACACAG	-0.0322
CAGTTTGC	-0.118
ACATGGAT	0.388
CCGCCAAA	-0.105
AGGTACAC	0.0905
AATACTCA	0.18
ACATAACA	0.434
